TDP1 cell noCPT: qHTS for Inhibitors of human tyrosyl-DNA phosphodiesterase 1 (TDP1): qHTS in cells in absence of CPT | DT40 Tdp1-/- hTDP1 cells, no CPT, ATP luminescence, 48 h | Potency, µM (highest dose often 46.2 µM), without a hit: at the top dose activity change, negative = growth inhibition, usual class: inhibitors | actives 15% (n = 420,000) | AID 686978, 2013; note: potency is the fitted concentration of half-maximal effect; nearly all actives have a fitted effect of over 55% in size
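Stably hTDP1-transfected Tdp1-null chicken DT40 cells were treated with library compounds minus camptothecin and grown for at least 48 hr at 37 °C, after which cellular ATP was quantified by luminescence.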
IL1B secr inh: inflammasome signaling inhibition, IL-1 beta readout; THP-1 LPS/ATP IL-1B secretion, AlphaLISA, 16 h; active compounds read low; activity change, % at 57.5 µM; actives 4.7% (n = 360,000); AID 743279; in the data active = activity change below about -50%; inconclusive = mostly about -30% to -49%
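Secreted IL-1B measured by AlphaLISA bead assay after 16 h compound exposure of THP-1 cells; compounds (final up to 57.5 uM) added 1 h before LPS (250 ng/mL) and ATP (1.25 mM) stimulation; lower signal means less secretion.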
HT1080 IDH1KD tx: kills HT-1080 cells with IDH1 knockdown; actives 2% (n = 360,000); HT-1080 IDH1 knockdown viability, ATP luminescence, 48 h; AID 686971; Potency, µM (doses to about 46.1 µM), without a hit: at the highest dose activity, negative = toxicity, hits mostly cytotoxic;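 note: potency is the fitted concentration of half-maximal effect; 0% = DMSO wells and -100% = cell-free medium wells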
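Using the IDH1-knockdown HT-1080 line run in the same batch and compound series as the NT line, viability after 48 h at 37 °C was determined by CellTiter-Glo luminescence and expressed as % activity.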
HT1080NT lethal: kills 2HG-producing HT-1080-NT fibrosarcoma cells; HT-1080-NT fibrosarcoma viability, CellTiter-Glo ATP luminescence, 48 h; Potency, µM (titrated, usually from 46.1 µM), inactives show top-dose activity, negative = less viability, actives largely listed as cytotoxic; actives 1.6% (n = 360,000);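 note: NT is the 2HG producing partner of a matched IDH1 knockdown line; potency is the fitted concentration of half-maximal effect; 0% = DMSO-treated cells and -100% = media-only wells without cells; nearly all actives have a fitted effect of over 55% in size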
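Fibrosarcoma NT cells, 750 per well in 5% FBS RPMI, were exposed to compound for 48 hours. Viability: CellTiter-Glo luminescence.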
DT40 TDP1 CPT: growth inhibition of DT40 Tdp1-/-;hTDP1 cells with camptothecin (screen for TDP1 inhibitors); Potency, µM (titrated, usually from 46.2 µM), for inactives: at the highest dose activity change, negative = growth inhibition, usual class: inhibitors; AID 686979; chicken DT40 Tdp1-/-;hTDP1 cells + 20 nM CPT, ATP luminescence, 48 h; actives 12% (n = 420,000); note: potency is the fitted concentration of half-maximal effect; nearly all actives have a fitted effect of over 55% in size
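Chicken DT40 Tdp1-/- cells complemented with human TDP1, 400 cells/well, exposed to compounds plus 20 nM camptothecin for at least 48 h at 37 C; viability read as ATP content by CellTiter-Glo luminescence.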
The depositor's hits bear a star; i = inactive; ? = inconclusive; nt = not tested or not shown; ! = not active in a repeat; [ ] = another dose, or the depositor's remark. A selection: hits, their analogues and other compounds. The true share with any hit is near 19%. Unless noted, calls come from the whole dose curve; as a rule, active = well fitted curve in the direction sought with a large enough effect; inconclusive = small, poorly fitted or top-dose-only effect, or another doubt; inactive = no such curve, though single readings can be large; an effect the other way counts as inactive or inconclusive. Unless noted, % is set by controls: 0 for no effect and ±100 for the full control effect.

SMILES	TDP1 cell noCPT	IL1B secr inh	HT1080 IDH1KD tx	HT1080NT lethal	DT40 TDP1 CPT
N#CCCn1cc(/C=C(\C#N)c2nc3ccccc3s2)c(-c2ccc(F)cc2)n1	-24%	43	-18%	-4%	2%
C[C@@H]1CN([C@@H](C)CO)C(=O)CCCn2nncc2CO[C@H]1CN(C)Cc1cccc(C(F)(F)F)c1	-2%	24	7%	0%	1%
CCOc1cccc(NC(=O)c2ccc(S(=O)(=O)N3CCCC3)cc2)c1	?	-4	-8%	-5%	-8%
CC(=O)Nc1ccc(NC(=O)c2ccc3c(c2)NC(=O)c2ccccc2S3)cc1	5%	nt	nt	nt	-15%
CCOC(=O)N1CCN(C(=S)NC(=O)c2ccc(Br)cc2)CC1	13µM*	?	-15%	-5%	?
CN(CCc1ccccc1)C(=O)c1ccc(NC(=O)Cc2cccc(NC(=O)C3CCN(C(=O)C4CC4)CC3)c2)cc1	-15%	-20	-3%	-3%	-6%
Cn1cc(CN2CCC(C(O)c3cccs3)CC2)c(-c2cccc(Cl)c2)n1 (stereo unspecified)	-19%	?	?	-29%	5%
O=c1c2ccccc2nc2sc(Nc3cccc(C(F)(F)F)c3)nn12	-5%	nt	nt	nt	0%
Cc1ccc(SCC(=O)N(Cc2nc(-c3ccccc3)no2)C(C)C)cc1	?	?	-1%	-1%	18µM*
CC(C)(C)n1nc(-c2ccc(Cl)cc2)c2c(N)ncnc21	18µM*!	-9	?	-20%	8.2µM*!
O=C(CCS(=O)(=O)c1ccc(Cl)cc1)Nc1nnc(-c2ccco2)o1	?	-81*	-9%	-7%	9.2µM*
CCN(CC1CCCN(CCc2cccc(F)c2)C1)C(=O)c1cc2ccccc2o1 (stereo unspecified)	18µM*	-88*	?	?	26µM*
CCN(CC)S(=O)(=O)c1ccc(C(=O)NC(C)(C)C)cc1	3%	-18	1%	-5%	-3%
O=S(=O)(c1ccc(-c2csc(=Nc3ccc(F)cc3)n2CCCCCCO)cc1)N1CCCC1	2.6µM*	nt	nt	nt	2.9µM*
COc1ccc2[nH]cc(CCNC(=O)Cc3ccc(Cl)cc3)c2c1	-19%	-24	-7%	-6%	16%
CC(=O)c1cc2c(cc1NS(=O)(=O)c1ccccc1Br)OCO2	-27%	11	-12%	6%	-7%
COc1ccc(/C=C2\SC(=S)N(N3CCOCC3)C2=O)c(OC)c1	16µM*	0	12%	7%	-24%
CC1Sc2ccc(S(=O)(=O)N3CCC(C(=O)Nc4ccc(Cl)cc4)CC3)cc2NC1=O (stereo unspecified)	9.2µM*	-19	?	21µM*	21µM*
COc1cc(N/N=C(\C)c2ccc(N)cc2)nc(-c2ccccc2)n1	18µM*	?	-25%	-2%	23µM*
Clc1cccc(Nc2ncnc3c2nc2n3CCCCC2)c1	9.2µM*	nt	nt	nt	8.2µM*
CCOc1ccc(CCNC(=O)COc2cc(=O)n(C)c3ccccc23)cc1OCC	-23%	-9	0%	2%	0%
OCC[C@@H]1C[C@H](O)[C@@H](O)[C@]2(CCc3ccccc3O2)O1	-11%	12	9%	1%	-11%
Cc1ccc(-c2nnc3c4ccccc4c(C)nn23)cc1S(=O)(=O)N1CCN(CCO)CC1	18µM*	?	-27%	-26%	?
CC1CC(C)CN(C(=O)CSc2nc(Cc3cccs3)nc3ccccc23)C1 (stereo unspecified)	21µM*	-61*	?	?	?
Clc1ccc(Sc2cc(N3CCOCC3)nc(-c3ccccc3)n2)cc1	29µM*	0	13%	2%	?
SMILES	TDP1 cell noCPT	IL1B secr inh	HT1080 IDH1KD tx	HT1080NT lethal	DT40 TDP1 CPT
CCCCn1c(=O)c(CCC(=O)OCC(=O)NC(=O)NCCC(C)C)nc2ccccc21	?	-2	3%	-11%	-14%
COC(=O)c1ccc(C(=O)OC)c(NC(=O)c2cc3nc(-c4ccc(C)cc4)cc(C(F)(F)F)n3n2)c1	0%	nt	nt	nt	-4%
CCOc1ccc(CCNC(=O)CCS(=O)(=O)c2ccc(Cl)cc2)cc1OCC	3%	3	3%	-9%	-4%
CNC[C@@H](Cc1ccccc1)NC[C@@H](CC1CCCCC1)NCCCc1ccccc1	9.2µM*	-101*	?	?	8.2µM*
Cc1onc(-c2c(Cl)cccc2Cl)c1C(=O)N1C(C)CCCC1C (stereo unspecified)	-20%	-3	3%	3%	-15%
COc1ccc(-c2cc(C(F)(F)F)nc(N3CCN(C)CC3)n2)cc1OC	21µM*	0	?	?	?
COC(=O)[C@]12CCCCC=C1N(Cc1ccco1)C(=O)[C@H](CC(=O)NCc1cccc3ccccc13)C2	?	-8	-13%	-6%	?
CC12CCC(=O)N1C(C(=O)Nc1nc3ccccc3s1)CS2 (stereo unspecified)	-2%	1	-3%	0%	-2%
Cc1occc1C(=O)NNC(=O)Nc1ccc(Cl)c(Cl)c1	?	-12	-12%	-3%	15µM*
CCOc1ccc(CCNC(=O)c2nn(C)c3c2CS(=O)(=O)c2ccccc2-3)cc1OCC	?	?	0%	11%	23µM*
CCN(CC(=O)Nc1ccccc1OC)C(=O)CN1C(=O)NC(C)(c2ccccc2)C1=O (stereo unspecified)	2%	-11	-7%	9%	-11%
C[C@H]1CN([C@@H](C)CO)C(=O)c2cc(NC(=O)C3CCCCC3)ccc2O[C@H]1CN(C)S(=O)(=O)c1ccccc1	?	-6	5%	1%	21µM*
COc1ccc(/C=C(/NC(=O)c2ccco2)C(=O)N2CCCCCC2)cc1OC	5%	i	23%	9%	0%
